# Laboratory results from PubChem BioAssay (NCI).
# About 83,000 compounds went through this panel and 20% of them were active in at least one assay; those are over-represented in the sample as a whole.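 Plates (96-well) were seeded with cells, treated with compound at one concentration, and incubated for 48 hours before percent growth was determined.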 Activity calls are given as the source filed them. Rule for the calls: active = growth percent below 10; inactive = the rest.
# System: UACC-257 melanoma
# Test: NCI-60 one-dose screen, 48 h (100 = growth as untreated, 0 = no growth, -100 = all killed)
# Conditions: 10 µM
row,SMILES,growth
1,CCCCCCCCO,101% (inactive)
2,O=c1[nH]nc(SC2CCCCC2)c(=O)[nH]1,91.2% (inactive)
3,CCCNC(=O)c1ccc(S(N)(=O)=O)cc1,110% (inactive)
4,CN(C)c1ccc2oc(=O)c3ccccc3c2c1,106% (inactive)
5,Oc1ccccc1-c1nnco1,97.3% (inactive)
6,FC(F)(F)c1ccc2c(c1)N(CCCN1CCN(C3CC3)CC1)c1ccccc1S2,74.4% (inactive)
7,CCC(C)(O)c1ccc(C)cc1 (stereo unspecified),105% (inactive)
8,Cc1cc(C)cc(NCCC#N)c1,124% (inactive)
9,O/N=C/c1ccc(O)cc1O,87.7% (inactive)
10,Cc1cc2ccccc2c(O)c1C#N,106% (inactive)
11,Cc1cc2nc(CO)[nH]c2cc1C,92% (inactive)
12,C=CCNc1ccccc1,102% (inactive)
13,NC(=O)NC(=O)c1ccc(Cl)cc1,107% (inactive)
14,CCOc1ccc(I)cc1,104% (inactive)
15,CC(C)C(C#N)(C(C)C)C(C)C,96% (inactive)
16,CCCCOC(OCCCC)c1ccccc1,109% (inactive)
17,CCOc1ccccc1/C=N/Nc1nc2ccccc2o1,113% (inactive)
18,CO[C@H]1C[C@@H]2CC[C@@H](C)[C@@](O)(O2)C(=O)C(=O)N2CCCC[C@H]2C(=O)O[C@H]([C@H](C)C[C@@H]2CC[C@@H](O)[C@H](OC)C2)CC(=O)[C@H](C)C=C(C)[C@@H](O)[C@@H](OC)C(=O)[C@H](C)C[C@H](C)/C=C/C=C/C=C1C,37.3% (inactive)
19,Cc1ccc(O)c(C(=O)c2ccccc2)c1,96.4% (inactive)
20,CCOC(=O)c1[nH]c(C)c(C(C)=O)c1C,98.3% (inactive)
21,CC(C)C1CCCCC1O (stereo unspecified),101% (inactive)
